Experimental data from PubChem BioAssay AID1159580 (chemical genetic matrix, 2015).
“And” between values parts separate entries of the source, which are not always exact repeats. Equal values may be shown once. The campaign covered roughly 5,500 compounds. About 2,000 (36%) were called active. Not shown: some 18% with an inconclusive outcome. Cut-off read from the data, not from the text of the source: active = normalized growth mostly below about 0.91 (no sharp cut-off); inconclusive = no clear call, values can overlap the other calls; inactive = mostly above about 0.92. The list shows a part of the results.

Test: chemical genetic growth profiling, strain panel (AID 1159580);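 note: tested at 20 µM; growth read once vehicle control cultures reached saturation at 30 °C; 1 = growth at the plate median or of vehicle wells; lower values mean less growth of the strain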
Details: S. cerevisiae deletion strains, growth OD

Measured: normalized growth

c1ccc2c(c1)sc1ccccc12
inactive: locus YAL021C, strain ccr4, hits give low values 1.02 | locus YBR021W, strain FUR4, hits give low values 1.03 | locus YBR171W, strain sec66, hits give low values 0.912 | locus YBR229C, strain ROT2, hits give low values 1 | locus YBR279W, strain paf1, hits give low values 0.952 | locus YCL029C, strain bik1, hits give low values 0.973 | locus YDL035C, strain GPR1, hits give low values 0.99 | locus YDL040C, strain nat1, hits give low values 0.942 | locus YDL074C, strain BRE1, hits give low values 0.97 | locus YDL101C, strain DUN1, hits give low values 0.96 | locus YDL134C, strain PPH21, hits give low values 0.938 | locus YDL185W, strain tfp1, hits give low values 0.986 | locus YDL192W, strain arf1, hits give low values 0.959 | locus YDR069C, strain doa4, hits give low values 1.02 | locus YDR101C, strain arx1, hits give low values 0.955 | locus YDR159W, strain sac3, hits give low values 0.869 | locus YDR162C, strain NBP2, hits give low values 0.883 | locus YDR195W, strain ref2 1.09 | locus YDR388W, hits give low values 0.971 | locus YDR502C, strain sam2, hits give low values 0.928 | locus YEL037C, strain rad23, hits give low values 0.933 | locus YEL061C, strain CIN8, hits give low values 0.991 | locus YER016W, strain bim1, hits give low values 0.957 | locus YER110C, hits give low values 0.97 | locus YER155C, strain BEM2, hits give low values 0.946 | locus YER167W, strain BCK2, hits give low values 0.96 | locus YFR010W, strain ubp6, hits give low values 0.976 | locus YGL078C, strain dbp3, hits give low values 0.973 | locus YGL086W, strain mad1, hits give low values 0.941 | locus YGL167C, strain pmr1, hits give low values 0.937 | locus YGL248W, strain PDE1, hits give low values 0.898 | locus YGR135W, strain pre9, hits give low values 0.929 | locus YGR229C, strain SMI1, hits give low values 0.917 | locus YGR252W, strain gcn5, hits give low values 1.02 | locus YHR027C, strain rpn1, hits give low values 0.922 | locus YHR030C, strain SLT2, hits give low values 0.978 and 0.997 | locus YHR079C, strain IRE1 (second series), hits give low values 0.957 | locus YHR079C, strain IRE1, hits give low values 0.996 | locus YHR094C, strain hxt1, hits give low values 0.972 | locus YHR129C, strain ARP1, hits give low values 0.981 | locus YHR200W, strain rpn10, hits give low values 0.97 | locus YIL066C, strain RNR3, hits give low values 0.994 | locus YIL073C, strain SPO22, hits give low values 0.951 | locus YIL125W, strain kgd1, hits give low values 0.962 | locus YIR030C, strain dcg1, hits give low values 0.957 | locus YJL095W, strain BCK1, hits give low values 0.834 and 1.01 | locus YJL115W, strain asf1, hits give low values 0.921 | locus YJL134W, strain LCB3, hits give low values 0.995 | locus YJL154C, strain vps35, hits give low values 0.924 | locus YJL168C, strain set2, hits give low values 0.97 | locus YJL187C, strain SWE1 (second series), hits give low values 0.957 | locus YJR043C, strain POL32, hits give low values 0.99 | locus YJR066W, strain TOR1, hits give low values 0.974 | locus YKL009W, strain mrt4, hits give low values 0.966 | locus YKL068W, hits give low values 0.973 | locus YKL085W, strain MDH1 (second series), hits give low values 0.971 | locus YKL085W, strain MDH1, hits give low values 0.971 | locus YLL041C, strain sdh2, hits give low values 0.935 | locus YLR039C, strain RIC1, hits give low values 0.735 | locus YLR058C, strain SHM2, hits give low values 0.968 | locus YLR102C, strain apc9, hits give low values 0.974 | locus YLR113W, strain HOG1, hits give low values 1.02 | locus YLR262C, strain YPT6, hits give low values 0.656 | locus YLR268W, strain sec22, hits give low values 0.897 | locus YLR330W, strain CHS5, hits give low values 0.95 | locus YLR342W, strain FKS1 (second series), hits give low values 1.03 | locus YLR342W, strain FKS1, hits give low values 0.959 | locus YLR357W, strain rsc2, hits give low values 0.909 | locus YLR370C, strain arc18, hits give low values 0.929 | locus YLR384C, strain iki3, hits give low values 0.939 | locus YML016C, strain PPZ1, hits give low values 0.988 | locus YML124C, strain tub3, hits give low values 0.971 | locus YMR078C, strain ctf18, hits give low values 0.967 | locus YMR231W, strain pep5, hits give low values 0.967 | locus YMR263W, strain SAP30, hits give low values 0.954 | locus YMR307W, strain GAS1, hits give low values 0.869 | locus YNL067W, strain RPL9B, hits give low values 0.955 | locus YNL128W, strain TEP1, hits give low values 0.965 | locus YNL183C, strain NPR1, hits give low values 0.96 | locus YNL209W, strain ssb2, hits give low values 0.948 | locus YNL233W, strain BNI4, hits give low values 0.873 | locus YNL250W, strain rad50, hits give low values 0.974 | locus YNL271C, strain bni1, hits give low values 0.95 | locus YNL298W, strain CLA4, hits give low values 0.929 | locus YNR052C, strain pop2, hits give low values 0.991 | locus YOL012C, strain htz1 0.804 | locus YOL147C, strain pex11, hits give low values 0.953 | locus YOR061W, strain CKA2, hits give low values 0.994 | locus YOR069W, strain VPS5, hits give low values 0.996 | locus YOR070C, strain gyp1, hits give low values 0.937 | locus YOR080W, strain dia2, hits give low values 0.948 | locus YOR136W, strain idh2, hits give low values 0.951 | locus YOR144C, strain elg1, hits give low values 0.972 | locus YOR231W, strain MKK1, hits give low values 1.03 | locus YOR270C, strain vph1, hits give low values 1.02 | locus YOR290C, strain snf2, hits give low values 0.891 | locus YOR316C, strain cot1, hits give low values 0.966 | locus YPL240C, strain hsp82, hits give low values 0.934 | locus YPL241C, strain CIN2, hits give low values 0.999 | locus YPL256C, strain CLN2, hits give low values 0.984 | locus YPR119W, strain clb2, hits give low values 0.965 | locus YPR141C, strain kar3, hits give low values 0.959 | locus YPR163C, strain tif3, hits give low values 0.983 | locus YPR167C, strain met16, hits give low values 0.972
active: locus YAL013W, strain DEP1, hits give low values 0.807 | locus YAL026C, strain drs2, hits give low values 0.832 | locus YAL030W, strain snc1, hits give low values 0.851 | locus YBL061C, strain skt5, hits give low values 0.811 | locus YBR009C, strain hhf1, hits give low values 0.734 | locus YBR023C, strain chs3, hits give low values 0.867 | locus YBR231C, strain swc5, hits give low values 0.86 | locus YCL011C, strain gbp2, hits give low values 0.815 | locus YCL016C, strain dcc1, hits give low values 0.877 | locus YCL069W, strain vba3, hits give low values 0.778 | locus YCR088W, strain abp1, hits give low values 0.905 | locus YDL005C, strain med2, hits give low values 0.906 | locus YDR001C, strain nth1, hits give low values 0.894 | locus YDR137W, strain rgp1, hits give low values 0.427 | locus YDR297W, strain sur2, hits give low values 0.842 | locus YDR318W, strain mcm21, hits give low values 0.912 | locus YDR334W, strain swr1, hits give low values 0.871 | locus YDR335W, strain msn5, hits give low values 0.781 | locus YDR392W, strain spt3, hits give low values 0.588 | locus YEL003W, strain gim4, hits give low values 0.572 | locus YEL061C, strain CIN8 (second series), hits give low values 0.8 | locus YER015W, strain faa2, hits give low values 0.765 | locus YER111C, strain swi4, hits give low values 0.823 | locus YER155C, strain BEM2 (second series), hits give low values 0.223 | locus YGL173C, strain kem1, hits give low values 0.827 | locus YGL227W, strain vid30, hits give low values 0.809 | locus YGL240W, strain doc1, hits give low values 0.778 | locus YGL253W, strain hxk2, hits give low values 0.854 | locus YHR013C, strain ard1, hits give low values 1.25 [resistant] | locus YHR142W, strain chs7, hits give low values 0.597 | locus YJL092W, strain hpr5, hits give low values 0.841 | locus YJL095W, strain BCK1 (second series), hits give low values 0.834 | locus YJL129C, strain trk1, hits give low values 0.802 | locus YJL164C, strain tpk1, hits give low values 0.802 | locus YJL166W, strain qcr8, hits give low values 0.652 | locus YJL187C, strain SWE1, hits give low values 0.882 | locus YKL160W, strain elf1, hits give low values 0.845 | locus YKR001C, strain vps1, hits give low values 0.812 | locus YKR026C, strain gcn3, hits give low values 0.835 | locus YKR091W, strain srl3, hits give low values 0.924 | locus YLL001W, strain dnm1, hits give low values 0.768 | locus YLL026W, hits give low values 0.814 | locus YLR027C, strain aat2, hits give low values 0.757 | locus YLR221C, strain rsa3, hits give low values 0.779 | locus YLR258W, strain gsy2, hits give low values 0.891 | locus YLR262C, strain YPT6 (second series), hits give low values 0.315 | locus YLR320W, strain mms22, hits give low values 0.662 | locus YLR371W, strain rom2, hits give low values 0.854 | locus YLR418C, strain cdc73, hits give low values 0.785 | locus YML032C, strain rad52, hits give low values 0.9 | locus YML120C, strain ndi1, hits give low values 0.749 | locus YMR058W, strain fet3, hits give low values 0.774 | locus YMR125W, strain sto1, hits give low values 0.844 | locus YMR129W, hits give low values 0.909 | locus YMR205C, strain PFK2, hits give low values 0.737 | locus YMR223W, strain ubp8, hits give low values 0.86 | locus YNL071W, strain lat1, hits give low values 0.613 | locus YNL153C, strain GIM3, hits give low values 0.728 | locus YNL248C, strain rpa49, hits give low values 0.748 | locus YNL307C, strain MCK1, hits give low values 0.849 | locus YNL322C, strain KRE1 (second series), hits give low values 0.894 | locus YNR049C, strain mso1, hits give low values 0.915 | locus YOR001W, strain rrp6, hits give low values 0.714 | locus YOR083W, strain WHI5, hits give low values 0.812 | locus YOR106W, strain vam3, hits give low values 0.727 | locus YOR184W, strain ser1, hits give low values 0.676 | locus YOR265W, strain rbl2, hits give low values 0.873 | locus YPL051W, strain arl3, hits give low values 0.776 | locus YPL078C, strain atp4, hits give low values 0.691 | locus YPL106C, strain sse1, hits give low values 0.778 | strain wtn01, hits give low values 0.893
